According to PubChem BioAssay AID743279 (National Center for Advancing Translational Sciences (NCATS), 2014):
Among all 360,000 compounds or so, about 17,000 (4.7%) were called active. Inconclusive results (about 5%) are left out. The sample as a whole holds a higher share of actives than the screen did. A number with no mark means an inactive call. Cut-off read from the data, not from the text of the source: active = activity change below about -50%; inconclusive = mostly about -30% to -49%; inactive = weaker than that.

Experiment: qHTS for Inhibitors of Inflammasome Signaling: IL-1-beta AlphaLISA Primary Screen
Details: THP-1 LPS/ATP IL-1B secretion, 16 h; at 57.5 µM, stronger effect = lower value
From the text: Inflammasomes are a set of intracellular multi-protein complexes that enable autocatalytic activation of inflammatory caspases and drive the innate immune response to counter harmful agents. […] A qHTS assay, based on AlphaLISA technology, was developed to screen the Molecular Libraries Small Molecule Repository (MLSMR) to look for novel inflammasome inhibitors. The assay detects IL-1B using AlphaLISA anti-IL-1B acceptor and donor beads. A decreased emission signal, indicating reduced IL-1B secretion, is the desired outcome for this assay. NIH Chemical Genomics Center [NCGC] NIH Molecular Libraries Probe Centers Network [MLPCN] MLPCN Grant: MH095513 Assay Provider: Shyam Biswal Ph.D., Johns Hopkins University Immunity. 2012 Jul 27;37(1):85-95. PMID: 22819042 [2] Curr Pharm Des. 2012;18(16):2320-8. PMID: 22390695
Three microliters containing 3000 THP-1 cells were dispensed into the wells of solid, white, tissue culture treated Greiner 1,536-well plates. Library compounds and positive control, Glyburide, were pin-transferred (23 nL) by a Kalypsys pin-tool equipped with a 1,536-pin array, resulting in final compound concentration ranges of 2.5 nM to 57.5 uM. After 1 hr of cell culture incubation (37 °C, 5% CO2), 1 microL of 1 microg/mL lipopolysaccharide (250 ng/mL, final) and 5 mM ATP (1.25 mM, final) were added to stimulate the cells. After 16 hr of cell culture incubation with the compounds, 1.5 uL of anti-IL-1B acceptor beads (6 ug/mL, final) and biotinylated antibody (0.6 nM, final) were added to the plate, followed by a 1 hr incubation at ambient temperature. To detect the secreted IL-1B, 1.5 uL of AlphaLISA SA-Donor beads (24 ug/mL, final) were added, followed by 30 min of incubation in the dark at ambient temperature. The AlphaLISA signal was read by a PerkinElmer EnVision plate reader with an ultrasensitive luminescence detector and 1536 Plate HTS AlphaScreen aperture (excitation of 680nm and emission of 615nm).
% is set by controls: 0 for no effect and ±100 for the full control effect.

| SMILES | activity change |
| --- | --- |
| CSc1ncnc2c1ncn2CC(=O)C1CCC2C3CCC4=CC(=O)CCC4(C)C3CCC12C (configuration not stated) | -64.8% (active) |
| COC(=O)c1ccccc1N=NNc1ccc([N+](=O)[O-])cc1 | -18.2% |
| NC(N)=Nc1nc(-c2ccccc2)c2cc(Cl)ccc2n1 | -81.6% (active) |
| NC1=NC(c2ccc([N+](=O)[O-])cc2)N(c2ccc(F)cc2)C(N)=N1 (configuration not stated) | -52.3% (active) |
| CCCc1nc2c3ccccc3ccn2c1Cc1ccccc1C(F)(F)F | 17.7% |
| Cc1c(NC(=O)C(C)OC(=O)c2ccccc2O)c(=O)n(-c2ccccc2)n1C (configuration not stated) | 2.66% |
| Cc1cc2c(cc1C)N(Cc1ccccc1)C1=NCCCN12 | -58.1% (active) |
| COc1cccc(-c2cc(NC(C)=O)c3ncc(-c4cccc(C(C)=O)c4)n3c2)c1 | 7.02% |
| COc1ccc(CCN=C2SCC(=O)N2Cc2ccccc2)cc1OC | -10.8% |
| Cc1cccc(S(=O)(=O)N(C)C[C@H]2OCc3cnnn3CCCC(=O)N([C@@H](C)CO)C[C@H]2C)c1 | 16.6% |
| CC(NC(=O)c1ccccc1)C(=O)OCC(=O)Nc1cccc(S(=O)(=O)N2CCCC2)c1 (configuration not stated) | -0.602% |
| Cn1c(Nc2ccc(F)cc2)nc2cc(-c3ccsc3)sc2c1=O | 19.8% |
| c1ccc2c(NCC3CCCO3)nc(-c3ccncc3)nc2c1 (configuration not stated) | -27.3% |
| OC(c1cc(Cl)cc(Cl)c1)c1ncc(-c2ccccc2C(F)(F)F)[nH]1 (configuration not stated) | -7.73% |
| CCN1CCC2(CC1)N=C(c1ccc(F)cc1)C(=S)N2C(=O)c1ccc(C)cc1 | -115% (active) |
| Cc1ccc(-c2csc(NCCc3nc4cc(Cl)c(Cl)cc4n3CCOCCO)n2)cc1 | -12.6% |
| CCOC(=O)CNC(=O)N1c2ccccc2Sc2ccccc21 | -21% |
| CCn1c(SCC(=O)NCC2CCCO2)nc2ccccc21 (configuration not stated) | 31.3% |
| COc1ccc(C(O)c2nc(-c3ccc(OC)nc3)cs2)cc1 (configuration not stated) | 36.7% |

| SMILES | activity change |
| --- | --- |
| CCOC(=O)C1CCCN(C(=O)c2cccc3ccccc23)CC1 (configuration not stated) | 61.7% |
| CCN(CC)S(=O)(=O)c1ccc(N2CCOCC2)c(NC(=O)C(C)Oc2ccc(F)cc2)c1 (configuration not stated) | -2.11% |
| COc1ccc(CCC(=O)Nc2ccc(Cl)c(S(=O)(=O)N3CCOCC3)c2)cc1OC | -24.7% |
| COc1ccc2ccccc2c1/C=N/NC(=O)c1cc(C)[nH]n1 | 0% |
| Nc1nnc(SCC(=O)Nc2ccc3nc(SCC(=O)Nc4ccccc4)sc3c2)s1 | -29.4% |
| Cc1cc(/C=C(/C#N)C(=O)Nc2ccc(Cl)cc2)c(C)n1-c1cccnc1 | -3.14% |
| CC1(C(=O)NS(=O)(=O)c2cccc(F)c2)CCN1C(=O)Cc1cc(F)ccc1F (configuration not stated) | 17.9% |
| COCC(=O)N(C)C[C@H]1Oc2cc(Br)ccc2S(=O)(=O)N([C@H](C)CO)C[C@H]1C | 20.9% |
| COc1ccc(CNC(=O)C2CCN(C(=O)c3ccccc3)CC2)cc1 | 0% |
| CCOC(=O)c1cccc(NC(=O)CN2C(=O)C3CC=CCC3C2=O)c1 (configuration not stated) | 14.4% |
| Cc1ccc(-c2noc(CSc3nnc(-c4cccs4)n3C)n2)cc1 | 34.2% |
| COc1ccc(C(C(=O)NCc2ccccc2)n2c(=O)c(-c3ccccc3)nc3ccccc32)cc1 (configuration not stated) | -6.01% |
| Oc1cccc(C2c3[nH]c4ccccc4c3CCN2Cc2cnn(-c3ccccc3)c2)c1 (configuration not stated) | -64% (active) |
| CC(C)c1ccc(N2CC(C(=O)Nc3nccs3)CC2=O)cc1 (configuration not stated) | -0.66% |
| CC(C)CCn1cnc2c1c(=O)n(CC(=O)NC(N)=O)c(=O)n2Cc1ccccc1 | -1.43% |
| CC(C)c1nccn1S(=O)(=O)c1cc([N+](=O)[O-])ccc1Cl | 0% |
| Cc1ccc([C@@H]2CC(=O)[C@@H]3CN(S(=O)(=O)c4ccc(C)cc4)[C@H](c4ccccc4F)C[C@@H]3N2S(=O)(=O)c2ccc(Cl)cc2)cc1 | 0% |
| Cc1ccc2c(c1)C1CN(C)CCC1N2C(=O)c1ccccc1NS(=O)(=O)c1ccc(F)cc1C (configuration not stated) | 5.7% |
| CC(=O)Nc1ccc2nc(NC(=O)CS(=O)(=O)c3ccc(F)cc3)sc2c1 | 2.42% |

| SMILES | activity change |
| --- | --- |
| COc1ccc(OC)c(C(=O)c2ccc(C(=O)N3CCN(Cc4csc(C)n4)CC3)cc2)c1 | 27.4% |
| C=CCC[C@@H](Cc1ccc(F)cc1)C(=O)OC[C@@H](C)NC(=O)[C@H](CC=C)CC(=O)N(CCO)Cc1ccccc1 | -24.1% |
| COC(=O)c1ccc(C23CC4(C2)[C@H](CN(Cc2cccnc2)[C@@H]4c2ccccc2)C3c2ccc(Cl)nc2)cc1 (some centres not stated) | 24% |
| COc1ccc(N(C)S(=O)(=O)c2ccc3c(c2)CC(C)N3C(=O)C2CC2)c(OC)c1 (configuration not stated) | -63.4% (active) |
| COc1ccc([C@H]2C[C@@H](n3cc(COC(=O)c4ccccc4)nn3)[C@H](O)CN2C(=O)c2cccs2)cc1 | 3.71% |
| COc1ccc(-c2nnc(SCC(=O)c3ccco3)n2-c2ccccc2)cc1 | -3.17% |
| COc1ccccc1NC(=O)Nc1nnc(Cc2ccc(F)cc2)s1 | 28.6% |
| COc1ccc(NC(=O)c2sc(=O)n(Cc3ccc(S(=O)(=O)N(C)C)cc3)c2C)cc1 | 6.5% |
| CCc1nc2c(OCc3cccc(OC)c3)cccn2c1N(C)C(=O)C(C)C | 51.9% |
| O=C(NCc1nnc(SCC(=O)N2CCCCCC2)o1)c1ccc(F)cc1 | 22.8% |
| Cc1ccc(-c2nc(CSCC(=O)NC3CCN(Cc4ccccc4)CC3)c(C)o2)cc1 | -64.8% (active) |
| Cc1cccc(OCC(O)CN2CCN(CCN3C(=O)c4cccc5cccc(c45)C3=O)CC2)c1C (configuration not stated) | -52.3% (active) |
| S=C(Nc1ccccc1)Nc1ccc2ccccc2c1 | -11.8% |
| CCC(C(=O)OCCN(CC)CC)c1ccccc1 (configuration not stated) | -16.3% |
| COC(=O)c1ccc(C2C(Oc3ccccc3C)C(=O)N2CCc2ccc(OC)c(OC)c2)cc1 (configuration not stated) | -21.3% |
| O=C(CN1CCN(Cc2ccccc2)CC1)Nc1ccc(F)c(F)c1 | -7.81% |
| CC(C)(C)NC(=O)C(CCc1ccccc1)n1c(=O)c(-c2ccccc2)nc2ccccc21 (configuration not stated) | 0% |
| CCOC(=O)C(=Cc1ccccc1OC)C(=O)OCC | -99.3% (active) |
| COc1ccc(CCn2c(=N)c(C(=O)NCc3ccco3)cc3c(=O)n4cccc(C)c4nc32)cc1 | -53.7% (active) |
